PubChem BioAssay (Tox21)
Records with an inconclusive call do not appear. A call without a number means that no potency is given here. Activity calls are given as the source filed them. Unless noted, the call rests on the fitted dose curve; in most records, active means well fitted curve in the direction sought with a large enough effect in the repeat runs; inconclusive means weak or mixed curves; inactive means no such curve, though single readings can be large; an effect the other way counts as inactive or inconclusive.

Columns and labels:
[1] = qHTS assay to identify small molecule agonists of the peroxisome proliferator-activated receptor delta (PPARd) signaling pathway - cell viability counter screen (AID 743211); further: nearly all actives have a fitted effect of over 55% in size
In short: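 HEK293H PPARd-bla, 3000 cells/well; 5 h preincubation 37C/5% CO2; cpd in DMSO, 17 h 37C; B/G FRET substrate 2 h RT; CellTiter-Glo 30 min RT, luminescence.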

[2] = target: Peroxisome proliferator-activated receptor delta (Homo sapiens) (UniProt Q03181); assay: qHTS assay to identify small molecule agonists of the peroxisome proliferator-activated receptor delta (PPARd) signaling pathway (AID 743212; calls by dose curve)
Chain of Peroxisome proliferator-activated receptor delta (Homo sapiens) (Q03181 whole entry, looked up): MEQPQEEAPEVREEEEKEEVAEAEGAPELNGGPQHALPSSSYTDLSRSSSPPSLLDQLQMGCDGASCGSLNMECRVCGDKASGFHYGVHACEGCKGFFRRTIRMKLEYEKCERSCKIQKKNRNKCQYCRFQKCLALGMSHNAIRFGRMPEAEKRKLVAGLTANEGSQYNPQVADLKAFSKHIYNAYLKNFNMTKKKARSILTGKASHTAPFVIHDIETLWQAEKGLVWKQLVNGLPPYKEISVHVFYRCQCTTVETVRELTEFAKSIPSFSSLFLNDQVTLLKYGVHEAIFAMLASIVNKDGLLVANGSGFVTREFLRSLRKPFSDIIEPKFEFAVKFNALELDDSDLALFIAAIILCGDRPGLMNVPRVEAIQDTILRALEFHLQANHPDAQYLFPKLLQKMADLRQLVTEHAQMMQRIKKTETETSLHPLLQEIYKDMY
In short: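 Quantitative high-throughput agonist screen in a HEK293H beta-lactamase reporter line under UAS control. Compounds in DMSO, at 37 C. Fluorescence read after 2 h with FRET substrate at room temperature.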

[3] = qHTS assay to identify small molecule antagonists of the peroxisome proliferator-activated receptor delta (PPARd) signaling pathway - cell viability counter screen (AID 743213); further: nearly all actives have a fitted effect of over 50% in size
In short: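 HEK293H cells with the PPARd UAS-bla reporter, co-treated 17 h at 37 C with compounds and L165041 (300 nM final), were lysed with CellTiter-Glo. Luminescence indicated viable cell content.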

[4] = target: Peroxisome proliferator-activated receptor delta (Homo sapiens) (UniProt Q03181); assay: qHTS assay to identify small molecule antagonists of the peroxisome proliferator-activated receptor delta (PPARd) signaling pathway (AID 743215; active means well fitted inhibition curve with a large enough effect in the signal ratio in the repeat runs, not every such curve was filed as active; the % refers to the signal ratio;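 further: cells stimulated with agonist L165041 at 300 nM final during compound exposure; series mostly up to about 62 µM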)
In short: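 PPARd UAS-bla HEK293H cells were pre-incubated 5 h at 37 C, then given test compounds in DMSO plus agonist L165041 (300 nM final). After 17 h at 37 C, beta-lactamase FRET substrate was added; fluorescence read after 2 h at room temperature.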

[5] = qHTS assay to identify small molecule agonists of the farnesoid-X-receptor (FXR) signaling pathway - cell viability counter screen (AID 743218); further: nearly all actives have a fitted effect of over 45% in size
In short: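 FXR-UAS-bla HEK 293T cells, plated 5 h at 37 C, were exposed to compounds for 16 h at 37 C. CellTiter-Glo was then added to the same wells as the bla readout; luminescence read after 30 min at room temperature.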

[6] = qHTS assay to identify small molecule antagonists of the farnesoid-X-receptor (FXR) signaling pathway - cell viability counter screen (AID 743221; active means well fitted cell-killing curve with a large enough effect in the repeat runs, not every such curve was filed as active; further: nearly all actives have a fitted effect of over 50% in size)
In short: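 Luminescence from CellTiter-Glo measures cytotoxicity in GeneBLAzer FXR-UAS-bla HEK 293T cells. Cells were exposed to compounds with 50 uM chenodeoxycholic acid (final) for 16 h at 37 C, in wells also used for the reporter readout.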

[7] = target: Vitamin D3 receptor (Homo sapiens) (UniProt P11473); assay: qHTS assay to identify small molecule agonists of the vitamin D receptor (VDR) signaling pathway (AID 743222; calls by dose curve)
Chain of Vitamin D3 receptor (Homo sapiens) (P11473 whole entry, looked up): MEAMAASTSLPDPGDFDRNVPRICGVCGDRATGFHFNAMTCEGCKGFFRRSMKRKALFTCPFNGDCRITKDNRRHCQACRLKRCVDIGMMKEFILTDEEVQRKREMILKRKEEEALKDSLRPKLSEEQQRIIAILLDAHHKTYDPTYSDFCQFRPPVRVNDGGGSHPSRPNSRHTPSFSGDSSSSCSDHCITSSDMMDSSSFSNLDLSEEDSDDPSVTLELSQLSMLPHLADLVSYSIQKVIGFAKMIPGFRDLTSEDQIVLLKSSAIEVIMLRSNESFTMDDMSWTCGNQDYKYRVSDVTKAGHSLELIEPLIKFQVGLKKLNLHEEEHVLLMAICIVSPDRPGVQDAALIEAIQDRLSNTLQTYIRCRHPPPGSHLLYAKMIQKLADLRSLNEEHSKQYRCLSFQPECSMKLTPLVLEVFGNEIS
In short: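 VDR-bla cells were plated 4 h at 37C/5% CO2, then exposed to compounds in DMSO for 16 h. After LiveBLAzer B/G FRET substrate addition and 2 h at room temperature, beta-lactamase reporter fluorescence was read.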

[8] = target: Vitamin D3 receptor (Homo sapiens) (UniProt P11473); assay: qHTS assay to identify small molecule antagonists of the vitamin D receptor (VDR) signaling pathway (AID 743223; active means well fitted inhibition curve with a large enough effect in the signal ratio in the repeat runs, not every such curve was filed as active; the % refers to the signal ratio)
In short: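 Antagonist mode uses 1alpha,25-dihydroxyvitamin D3 at 3 nM final as stimulus. VDR-bla cells receive compounds in DMSO, incubate 16 h at 37C, then a beta-lactamase FRET substrate for 2 h at room temperature before fluorescence measurement.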

[9] = qHTS assay to identify small molecule agonists of the vitamin D receptor (VDR) signaling pathway - cell viability counter screen (AID 743224); further: series mostly up to about 63 µM; nearly all actives have a fitted effect of over 50% in size
In short: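 VDR-bla cells were preincubated 4 h at 37C/5% CO2, then exposed to compounds for 16 h. After the 2 h room-temperature bla FRET read, CellTiter-Glo was added to the same wells and luminescence read after 30 min.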

[10] = qHTS assay to identify small molecule antagonists of the vitamin D receptor (VDR) signaling pathway - cell viability counter screen (AID 743225); further: nearly all actives have a fitted effect of over 50% in size
In short: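 Read-out: CellTiter-Glo luminescence measured 30 min after reagent addition at room temperature. Cells were VDR-bla HEK 293T exposed 16 h at 37C, 5% CO2, to compound with 3 nM final calcitriol agonist.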

[11] = qHTS assay to identify small molecule agonists of the NFkB signaling pathway - cell viability counter screen (AID 1159515; calls by dose curve; further: series mostly up to about 61 µM; nearly all actives have a fitted effect of over 55% in size)
In short: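 NFkB-bla ME-180 cells, 2,000/well, were plated overnight at 37 C, 5% CO2, then exposed to compounds in DMSO for 5 hr. After the bla FRET read, CellTiter-Glo was added to the same wells; luminescence was read after 30 min at room temperature.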

[12] = qHTS assay to identify small molecule agonists of the endoplasmic reticulum stress response signaling pathway (AID 1159516; active means well fitted activation curve with a large enough effect in the signal ratio in the repeat runs, not every such curve was filed as active; the % refers to the signal ratio)
In short: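 CellSensor ESRE-bla HeLa cells, carrying a beta-lactamase reporter driven by the ER stress response element, were plated overnight and exposed to compounds for 5 hr at 37 C. Reporter activity was read as FRET substrate fluorescence after 2 hr at room temperature.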

[13] = qHTS assay to identify small molecule agonists of the endoplasmic reticulum stress response signaling pathway - cell viability counter screen (AID 1159517; calls by dose curve)
In short: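 Counter-screen wells were identical to the reporter wells. Cells were plated at 1,500 per well and dosed for 5 hr, then read for luminescence 30 min after CellTiter-Glo addition.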

[14] = qHTS assay to identify small molecule antagonists of the retinoid-related orphan receptor gamma (ROR-gamma) signaling pathway - cell viability counter screen (AID 1159520); further: nearly all actives have a fitted effect of over 50% in size
In short: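 Tet-on ROR gamma CHO cells were given compounds for 2 hr, then doxycycline hyclate at 1 uM final, and incubated 16 hr at 37 C. Viability was measured as ATP content by CellTiter-Glo luminescence.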

[15] = target: Nuclear receptor ROR-gamma (Homo sapiens) (UniProt P51449); assay: qHTS assay to identify small molecule antagonists of the retinoid-related orphan receptor gamma (ROR-gamma) signaling pathway (AID 1159521)
In short: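 CHO Tet-on RORγ, RORE-luc reporter. Cpd 2 h pre-incubation, then dox hyclate 1 uM final, 16 h, 37 C/5% CO2. ONE-Glo luminescence; decrease = antagonist.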

[16] = qHTS assay to identify small molecule agonists of the AP-1 signaling pathway - cell viability counter screen (AID 1159525; calls by dose curve; further: nearly all actives have a fitted effect of over 55% in size)
In short: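 AP-1-bla ME-180 cells in Opti-MEM with 0.5% dialyzed FBS, compound exposure 5 h at 37 C in 15-point titration. Viability read in the same wells as ATP content by CellTiter-Glo luminescence, normalised to tetra-n-octylammonium bromide and DMSO controls.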

[17] = qHTS assay to identify small molecule agonists of the AP-1 signaling pathway (AID 1159526; calls by dose curve)
[18] = target: Retinoic acid receptor RXR-alpha (Homo sapiens) (UniProt P19793); assay: qHTS assay to identify small molecule agonists of the RXR signaling pathway (AID 1159527; calls by dose curve; further: nearly all actives have a fitted effect of over 35% in size; further: potency means the concentration at half of the fitted maximal effect)
Chain of Retinoic acid receptor RXR-alpha (Homo sapiens) (P19793 whole entry, looked up): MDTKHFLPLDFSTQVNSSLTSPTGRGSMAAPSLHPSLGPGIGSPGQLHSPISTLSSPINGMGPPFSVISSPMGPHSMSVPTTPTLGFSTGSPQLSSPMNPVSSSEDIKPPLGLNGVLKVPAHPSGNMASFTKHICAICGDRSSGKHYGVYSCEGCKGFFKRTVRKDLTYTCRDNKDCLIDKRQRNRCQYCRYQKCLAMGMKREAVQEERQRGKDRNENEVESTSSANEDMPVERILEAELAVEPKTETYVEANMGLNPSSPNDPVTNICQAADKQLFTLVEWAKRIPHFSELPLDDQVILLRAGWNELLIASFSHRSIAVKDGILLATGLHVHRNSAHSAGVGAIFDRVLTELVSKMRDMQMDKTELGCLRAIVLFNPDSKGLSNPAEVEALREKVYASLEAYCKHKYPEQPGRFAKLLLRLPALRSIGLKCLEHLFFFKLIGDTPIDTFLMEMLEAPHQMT
In short: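 Read-out: beta-lactamase FRET ratio (405 nm excitation, 460 and 530 nm emission) after 2 hr substrate loading at room temperature. Cells were RXR-alpha-UAS-bla HEK 293T treated with compounds for 16 hr in 2% charcoal-stripped FBS medium.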

[19] = target: Bile acid receptor (Homo sapiens) (UniProt Q96RI1); assay: qHTS assay to identify small molecule antagonists of the farnesoid-X-receptor (FXR) signaling pathway (AID 743217; active means well fitted inhibition curve with a large enough effect in the signal ratio in the repeat runs, not every such curve was filed as active; the % refers to the signal ratio)
Chain of Bile acid receptor (Homo sapiens) (Q96RI1 whole entry, looked up): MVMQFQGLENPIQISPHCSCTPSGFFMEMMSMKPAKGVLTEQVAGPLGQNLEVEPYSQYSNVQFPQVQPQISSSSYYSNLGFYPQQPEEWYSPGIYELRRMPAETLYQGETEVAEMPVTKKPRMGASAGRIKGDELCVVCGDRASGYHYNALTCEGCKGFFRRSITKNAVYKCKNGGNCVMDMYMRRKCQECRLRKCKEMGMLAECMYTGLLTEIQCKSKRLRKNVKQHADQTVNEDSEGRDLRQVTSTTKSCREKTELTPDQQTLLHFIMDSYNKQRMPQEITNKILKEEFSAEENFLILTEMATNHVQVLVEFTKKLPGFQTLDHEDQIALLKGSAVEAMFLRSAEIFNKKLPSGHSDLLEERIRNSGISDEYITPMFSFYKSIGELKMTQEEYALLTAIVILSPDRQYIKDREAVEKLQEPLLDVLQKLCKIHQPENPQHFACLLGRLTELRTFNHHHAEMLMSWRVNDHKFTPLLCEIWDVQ
In short: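 FXR-UAS-bla HEK 293T cells pre-incubated 5 h at 37 °C, then exposed to compounds with chenodeoxycholic acid (50 uM final) for 16 h at 37 °C. Beta-lactamase reporter read by LiveBLAzer B/G FRET substrate fluorescence after 2 h at room temperature.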

[20] = target: Bile acid receptor (Homo sapiens) (UniProt Q96RI1); assay: qHTS assay to identify small molecule agonists of the farnesoid-X-receptor (FXR) signaling pathway (AID 743220; active means well fitted activation curve with a large enough effect in the signal ratio in the repeat runs, not every such curve was filed as active; the % refers to the signal ratio)
In short: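 Beta-lactamase reporter under UAS control in GeneBLAzer FXR HEK 293T cells (5000/well) measured with LiveBLAzer FRET substrate after 2 h at room temperature. Compound exposure lasted 16 h at 37C.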

SMILES	Potency [1]	Potency [2]	Potency [3]	Potency [4]	Potency [5]	Potency [6]	outcome [7]	Potency [8]	Potency [9]	Potency [10]	Potency [11]	Potency [12]	Potency [13]	Potency [14]	Potency [15]	Potency [16]	outcome [17]	Potency [18]	Potency [19]	Potency [20]
CS(=O)(=O)c1ccc(Cl)cc1	inactive	inactive	inactive	inactive	inactive	inactive	inactive	inactive	inactive	inactive	inactive	inactive	inactive	inactive	inactive	inactive	inactive	inactive		
COc1ccc(N)c(OC)c1	inactive	inactive	inactive		inactive	inactive	inactive	inactive	inactive	inactive	inactive	inactive	inactive	inactive	inactive	inactive	inactive	inactive		
OC1CCCCC1	inactive		inactive	inactive	inactive	inactive	inactive	inactive	inactive		inactive	inactive	inactive	inactive	inactive	inactive	inactive	inactive		
OB(O)O	inactive	inactive	inactive	inactive	inactive	inactive	inactive	inactive	inactive	inactive	inactive	inactive	inactive	inactive	inactive	inactive	inactive	15.5 µM (active)	inactive	inactive
Cc1cc(CC(=O)O)n(C)c1C(=O)c1ccc(Cl)cc1	inactive		inactive	inactive	inactive	inactive	inactive	inactive	inactive	inactive	inactive	inactive	inactive	inactive	inactive	inactive	inactive	inactive	inactive	inactive
Cc1cccc(C)c1[N+](=O)[O-]	inactive		inactive	inactive	inactive	inactive		inactive	inactive	inactive	inactive	inactive	inactive	inactive	inactive	inactive	inactive	inactive		
C=C1C[C@]23C[C@@]1(O)CC[C@H]2[C@@]12C=C[C@H](O)[C@@](C)(C(=O)O1)[C@H]2[C@@H]3C(=O)O	inactive	inactive	inactive	inactive	inactive	inactive		inactive	inactive		inactive	inactive	inactive	inactive	inactive	inactive	inactive	inactive	inactive	inactive
CC(C=O)Cc1ccc(C(C)(C)C)cc1 (stereo not drawn)	inactive		inactive	inactive	inactive				inactive	inactive	inactive	inactive	inactive	inactive	inactive	inactive	inactive	inactive	inactive	inactive
Cc1cc(C)c(O)c(C)c1	inactive		inactive	inactive	inactive	inactive			inactive		inactive	inactive	inactive	inactive	inactive	inactive	inactive	inactive	inactive	inactive
COC(=O)/C=C\C(=O)OC	inactive		inactive	inactive	inactive	inactive		inactive	inactive	inactive	inactive	inactive	inactive	inactive	inactive	inactive	inactive	inactive		
O=C(O)C1=NN(c2ccc(S(=O)(=O)O)cc2)C(=O)C1	inactive	inactive	inactive	inactive	inactive				inactive		inactive	inactive	inactive	inactive	inactive	inactive	inactive	inactive		
Cc1ccc(C(C)C)cc1	inactive		inactive	inactive	inactive		inactive	inactive	inactive		inactive	inactive	inactive	inactive	inactive	inactive	inactive	inactive	inactive	inactive
CCCCCCC(=O)O	inactive		inactive	inactive	inactive			inactive	inactive	inactive	inactive	inactive	inactive	inactive	inactive	inactive	inactive	inactive	inactive	inactive
CCn1cc(C(=O)O)c(=O)c2cc3c(cc21)OCO3	inactive	inactive	inactive	inactive	inactive	inactive	inactive	inactive	inactive		inactive	inactive	inactive	inactive	inactive	inactive	inactive	inactive	inactive	inactive
O=C1OC(=O)c2c(Cl)c(Cl)c(Cl)c(Cl)c21	inactive	inactive	inactive	inactive	inactive				inactive	inactive	inactive	inactive	inactive	inactive	inactive	inactive	inactive	inactive	inactive	inactive
CC(=O)CC(=O)N(C)C	inactive		inactive	inactive	inactive	inactive		inactive	inactive		inactive	inactive	inactive	inactive	inactive	inactive	inactive	inactive	inactive	inactive
